The supplement of paper PMC6518042
Values without a mark were called inactive.

test system: Pectobacterium parmentieri SCC3193; test: DuctApe activity index (growth/respiration on compound as sole nutrient source, blank-subtracted) (activity index (0-3)); higher = stronger utilization of the compound, active = 3 or more; settings: nutrient role (plate category): carbon
Method: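 Biolog Phenotype Microarray plates PM1, PM2A (carbon), PM3 (nitrogen) and PM4 (phosphorus/sulfur) inoculated with P. parmentieri SCC3193 in M9-C minimal salts medium with Biolog dye A, and read in the OmniLog for 46 h. Each well was tested in triplicate and the experiment was run twice. DuctApe computed a blank-subtracted activity index (AV, 0-3) from the mean curves; growth is positive at AV >= 3 and negative at AV <= 2.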

| Structure (SMILES) | DuctApe activity index |
| --- | --- |
| OC[C@@H](O)[C@@H](O[C@H]1O[C@H](CO)[C@@H](O)[C@H](O)[C@H]1O)[C@H](O)[C@@H](O)CO [Maltitol] | 0 |
| O=C1O[C@H](CO)[C@@H](O)[C@H]1O [D-Ribono-1,4-Lactone] | 0 |
| O=C(CO)[C@@H](O[C@H]1O[C@H](CO)[C@@H](O)[C@H](O)[C@H]1O)[C@H](O)[C@H](O)CO [Turanose] | 0 |
| OC[C@@H](O)[C@@H](O)[C@H](O)[C@H](O)CO [D-Mannitol] | 3 (active) |
| O=C(O)C(O)C(O)C(=O)O (centres undefined) [m-Tartaric acid] | 3 (active) |
| O=C(O)[C@@H]1C[C@@H](O)CN1 [Hydroxy-L-Proline] | 0 |
| CO[C@@H]1O[C@H](CO)[C@H](O)[C@H](O)[C@H]1O [b-Methyl-D-Galactoside] | 2 |
| O=C(O)[C@@H](O)[C@H](O)C(=O)O [D-Tartaric acid] | 0 |

same assay, conditions: nutrient role (plate category): nitrogen

| Structure (SMILES) | DuctApe activity index |
| --- | --- |
| O=NO [Nitrite] | 0 |
| N[C@H](CCC(=O)O)C(=O)O [D-Glutamic acid] | 0 |
| CCC(N)C(=O)O (racemic) [DL-a-Amino-N-Butyric acid] | 1 |
| NCC(=O)N[C@@H](CC(N)=O)C(=O)O | 1 |
| NCC(=O)N[C@@H](CCC(N)=O)C(=O)O | 1 |
| NC(N)=O | 0 |
| N[C@H]1C(O)O[C@H](CO)[C@H](O)[C@@H]1O (stereo partly drawn) [D-Galactosamine] | 0 |

same assay, conditions: nutrient role (plate category): phosphate & sulphur

| Structure (SMILES) | DuctApe activity index |
| --- | --- |
| C[C@@H](OP(=O)(O)O)[C@H](N)C(=O)O [O-Phospho-L-Threonine] | 2 |
| Nc1ncnc2c1ncn2[C@@H]1O[C@H](CO)[C@@H](O)[C@H]1OP(=O)(O)O [Adenosine 2`-Monophosphate] | 2 |
| N[C@@H]1[C@@H](O)[C@H](O)[C@@H](COP(=O)(O)O)O[C@@H]1O [D-Glucosamine-6-Phosphate] | 2 |
| NCCS [Cysteamine] | 1 |
| CC(=O)N[C@@H](CS)C(=O)O [N-Acetyl-L-Cysteine] | 1 |
| O=S(O)(O)=S [Thiosulfate] | 0 |
| O=P(O)(O)O [Phosphate] | 1 |
| Nc1nc2c(ncn2[C@@H]2O[C@H](CO)[C@@H](OP(=O)(O)O)[C@H]2O)c(=O)[nH]1 [Guanosine 3`-Monophosphate] | 2 |
| NCCS(=O)(=O)O [Taurine] | 1 |
